# High-throughput results as filed in PubChem BioAssay.
# Myeloid diff 2 – induction of myeloid progenitor differentiation, primary screen, cell-based, flow cytometry, MLPCN library. ER-HoxA9 myeloid progenitors, lysozyme-GFP differentiation. AID 624256, 2012. 360,000 compounds, 1% hits. calls only at 10 µM;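 active means normalized GFP-positive differentiation at or above the plate's own cutoff, the solvent-only control mean plus 3 SD; inconclusive means no clear call, values can overlap the other calls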;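 further: cells exposed to compound for four days before flow analysis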
# IDE inh – human IDE inhibitors in live cells, primary screen, fluorescence polarization, HEK cells, FAbetaB substrate | Insulin-degrading enzyme (Homo sapiens), P14735 | 320,000 compounds, 0.41% hits | inhibition, % at 5.59 µM | FAbetaB cleavage;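 active means percent inhibition above the average of all tested compounds plus 3 SD, set per screening campaign, cut at about 16% in these data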;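 further: IDE supplied by intact live HEK cells; FP after avidin binding of uncleaved biotin substrate so inhibition keeps polarization high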
# CRFBP-R2 block – antagonists of CRF-BP/CRF-R2 complex, primary screen, cell-based, HEK293, calcium dye fluorescence, uHTS | AID 588475, 2011 | inhibition, % at 11.8 µM | 350,000 compounds, 0.59% hits | CRF-induced calcium fluorescence;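 active means inhibition of the ligand-induced calcium signal above about 50% at the single tested concentration, limit read from the data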
# IDE act – human IDE activators in live cells, primary screen, fluorescence polarization, HEK cells, FAbeta-B substrate; FAbeta-B cleavage; 0% vehicle, 100% cell-free pure enzyme wells; activation, % at 5.96 µM; 340,000 compounds, 0.073% hits; AID 493087, 2011;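 active means activation above the mean of all tested compounds plus 3 SD, set per screening campaign, cut at about 17% in these data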
# TPT1 inh – Candida albicans TPT1 enzyme inhibitors, primary screen, biochemical, fluorescence polarization | recombinant caTPT1, FP RNA substrate dephosphorylation | inhibition, % at 5 µM | tRNA 2'-phosphotransferase TPT1 (Candida albicans SC5314) | 300,000 compounds, 0.81% hits;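 active means inhibition above the mean of all tested compounds plus 3 SD, set per screening campaign, cut at about 24% in these data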
# CRFR2-BP ag – agonists of CRF-BP/CRF-R2 complex, primary screen, cell-based, HEK293, calcium dye fluorescence, uHTS. 350,000 compounds, 0.46% hits. calcium dye fluorescence (FLIPR); percent of saturating CRF peptide response. CRF-binding protein / CRF receptor 2 complex (human). AID 588473, 2011. activation, % at 13.2 µM;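 active means activation of at least 50%, plus an integration ratio under a set limit after plate pattern correction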
# Myeloid diff CP1 – inducers of myeloid progenitor differentiation, confirmation, cell-based, GFP/Mac1 flow cytometry, cherry pick 01 | shares compounds with Myeloid diff 2 | ER-HoxA9 myeloid progenitors, GFP/Mac1 double-positive flow | calls only | 2,300 compounds, 2% hits | AID 651706, 2012;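 active means share of green or green-and-red cells above 9 and 9% in run 1 or 4 and 3% in run 2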
# GFP autofluor – flagged as fluorescent in myeloid differentiation counter-screen; shares compounds with Myeloid diff 2; ER-HoxA9 myeloid progenitors, no estrogen, GFP autofluorescence flow cytometry; vehicle wells 0%, positive control 100%; fluorescence response, % (test concentration not listed); 2,300 compounds, 7.4% hits;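 active means over 5% cells positive for green fluorescent reporter, or over 2% positive for both it and APC stain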
# Hits are given with their value; - = inactive; ? = inconclusive; . = no result given; + = active, no number. Shown are actives, neighbours in structure and some others; about 2.6% of the full set was active somewhere.
SMILES,Myeloid diff 2,IDE inh,CRFBP-R2 block,IDE act,TPT1 inh,CRFR2-BP ag,Myeloid diff CP1,GFP autofluor
CCOc1ccc(N=C(C)C2=C(O)c3ccccc3C2=O)cc1,-,-,-,-,-,-,.,.
COc1cc(NC(=O)N[C@H](C(=O)O)C(C)C)cc(OC)c1,+,-,-,-,-,-,-,-
COc1cccc(-c2ccc(NC(=O)C3CCCN(Cc4cccc(C)n4)C3)cc2)c1 (stereo not given),-,.,-,.,.,-,-,-
Cc1ccc(-c2csc(NC(=O)c3c(C)noc3C)n2)cc1,+,-,-,-,.,-,-,-
CCN1CCN(C(CNS(=O)(=O)c2cccs2)c2cccnc2)CC1 (stereo not given),-,-,-,-,-,-,.,.
COc1ccc(NC(=O)CS(=O)CC(=O)Nc2cccnc2)cc1 (stereo not given),-,-,-,-,-,-,.,.
CCN1CCN(c2c(S(=O)(=O)c3ccc(C)c(C)c3)cnc3ccc(F)cc23)CC1,-,-,-,-,-,-,.,.
C[C@H]1CN([C@@H](C)CO)C(=O)CCCn2cc(nn2)CO[C@@H]1CN(C)S(=O)(=O)c1ccc(Oc2ccccc2)cc1,-,.,-,.,.,-,.,.
O=S(=O)(NCc1ccco1)c1ccc2c(c1)Cc1ccccc1-2,-,-,-,-,-,-,-,-
Cc1nc(NCCO)c(C#N)c2c1COC(C)(C)C2,+,-,-,-,-,-,-,-
CC(C)(C)OC(=O)N[C@H](C(=O)OC(C)(C)C)c1ccc2ccccc2c1,+,-,-,-,.,-,-,-
O=C(NCCc1ccccc1)C1CCCN1C(=O)Nc1ccc(F)cc1 (stereo not given),+,-,-,-,-,-,-,-
COc1ccc(NC(=O)CC2C(=O)N(C)C(=S)N2Cc2ccc3c(c2)OCO3)cc1 (stereo not given),-,-,-,-,-,-,.,.
COc1ccc(S(=O)(=O)N(C)C)cc1NC(=O)c1ccc(OCC2CCCO2)cc1 (stereo not given),-,.,-,.,.,-,.,.
Clc1ccc2nc(-c3ccc4c(c3)OCO4)cn2c1,-,-,-,-,-,-,-,-
C=CCn1c(O)c(C=Nc2ccccc2)sc1=S,-,-,-,-,-,-,.,.
CC(=O)N1c2ccc(S(=O)(=O)NCc3ccco3)cc2CC1C (stereo not given),+,-,-,-,-,-,-,-
Cc1cc(=O)c2cccc(Br)c2[nH]1,-,-,-,-,-,-,.,.
COc1cc(CN2C[C@@H](CO)O[C@@H](n3cnc4c(N(C)C)ncnc43)C2)cc(OC)c1OC,-,.,.,.,.,.,.,.
COc1ccccc1COc1cccn2c(N(C)C(=O)CCC3CCCC3)c(C)nc12,+,.,.,.,.,.,-,-
Cc1cc2nc(/N=C(\N)NC(=O)C(C)C)nc(C)c2cc1C,-,-,-,-,-,-,-,-
CC1CCN(c2nc(CN3CCCCC3)nc3scc(-c4ccccc4)c23)CC1,-,-,-,-,-,-,-,-
O=C(C1=C[C@H](C2CCCCC2)C[C@H](OCc2ccc(CO)cc2)O1)N1CCN(Cc2ccccc2)CC1,-,-,-,-,-,-,.,.
CCNC(=O)C1(C)CCCN(C(=O)c2cc3ccccc3s2)C1 (stereo not given),-,.,.,.,.,.,.,.
Cc1cccc(C)c1NC(=O)C1(C)CSCC(=O)N1CCOc1ccccc1 (stereo not given),-,.,.,.,.,.,-,-
SMILES,Myeloid diff 2,IDE inh,CRFBP-R2 block,IDE act,TPT1 inh,CRFR2-BP ag,Myeloid diff CP1,GFP autofluor
CCOc1ccc(NC(=O)/C=C/c2ccc(OC)cc2)c([N+](=O)[O-])c1,-,-,-,-,-,-,-,-
O=C1OC(c2ccccc2)c2ccc3ccccc3c21 (stereo not given),-,-,-,-,-,-,.,.
O=C(CSc1ccc(F)cc1)N1CCN(S(=O)(=O)c2ccccc2)CC1,-,-,-,-,-,-,.,.
CCOC(=O)c1cc(-c2ccccc2)sc1NC(=S)Nc1cc(C)ccn1,+,-,-,-,-,-,-,-
O=C(c1cccc(S(=O)(=O)N2CCOCC2)c1)N1CCN(C/C=C/c2ccccc2)CC1,-,-,-,-,.,-,.,.
CC(=O)N1CCN(C(=O)CCc2nc3ccccc3c(=O)[nH]2)CC1,+,-,-,-,-,-,-,-
C=CC[n+]1cccc(-c2cc3ccc(C)cc3[nH]2)c1,-,.,-,-,.,-,-,-
COc1ccccc1N1C(=O)c2cccc3c(Cl)ccc(c23)C1=O,-,-,-,-,-,-,-,-
CCCN1CCN(C(=O)c2oc3ccccc3c2NC(=O)C2CC2)CC1,?,-,-,-,-,-,.,.
COc1ccc(C2CC(c3ccccc3)=NN2C(=O)COC(=O)c2nc3nccc(C)n3n2)cc1 (stereo not given),-,-,-,-,-,-,.,.
COC(=O)c1ccc(CNC(=O)COC(=O)/C=C/c2cccc(OC)c2)cc1,-,.,-,.,.,-,.,.
CCCCCCCCNC(=S)NCCN1CCCCC1,-,.,-,-,.,-,-,-
COc1cc(NC(=O)N[C@@H](CCSC)C(=O)O)cc(OC)c1,-,-,-,-,-,-,.,.
CCOC(=O)Cn1c(=NC(=O)c2sc3ccccc3c2Cl)sc2cc(S(N)(=O)=O)ccc21,-,-,-,-,-,-,.,.
N#C/C(=C/c1ccc(-c2cccc([N+](=O)[O-])c2)o1)C(=O)Nc1nc(-c2cccs2)cs1,-,.,-,-,.,-,.,.
Cc1cccc(-n2ncc3c(NCc4ccco4)ncnc32)c1,+,-,-,-,-,-,-,-
COc1ccc(/C=C/C(=O)Nc2ccc(OC)cc2[N+](=O)[O-])cc1,-,-,-,-,-,-,.,.
O=C(Nc1ccccc1)c1cccc(N2CCCC2=O)c1,.,-,-,-,-,-,.,.
CCc1cc(=O)oc2c3c(cc(OCC(=O)NCCCOC)c12)OC(C)(C)CC3,-,-,-,-,-,-,.,.
COc1ccc(C2C(Oc3ccccc3C)C(=O)N2Cc2ccc(F)cc2)cc1OC (stereo not given),-,-,-,-,-,-,-,-
COCCCn1c(=O)c2sccc2n2c(CCCC(=O)NCc3ccc(OC)cc3)nnc12,-,-,-,-,-,-,.,.
COc1ccc(CCNc2c(C)c(C)nc3ncnn23)cc1,-,-,-,-,-,-,-,-
